# Test results from PubChem BioAssay.
# The source made the active and inactive calls.
# Experiments:
# [1] = test system: Plasmodium falciparum Sir2 (PF13_0152, Sir2A); test: pfSir2 binders on small-molecule microarrays, primary screen, biochemical, small-molecule microarray, 635 nm fluorescence (AID 1098); conditions: small-molecule microarray binding, fluorescence 635 nm; higher = more signal;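 also: score merges spot fluorescence intensity with its signal-to-noise ratio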
# [2] = small-molecule microarray binders of probe aDKK1, primary screen, biochemical, biotinylated probe, 635/667 nm fluorescence (AID 1099); conditions: higher = more signal;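 also: score merges 667nm spot fluorescence with signal to noise across triplicate slides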
# [3] = small-molecule microarray binders of probe aCHRDL2, primary screen, biochemical, biotinylated probe, 635/667 nm fluorescence (AID 1100); conditions: higher = more signal
# [4] = splicing luciferase reporter signal modulators, primary screen, spliceosome inhibition project, cell-based, HEK293, splice +/- reporter (AID 1101); conditions: luminescence, 24 h, higher = more signal, called active from +8 up or from −8 down;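 also: HEK293 cells carrying a splicing-competent luciferase reporter gene; test concentration not given here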
# [5] = target: Fibroblast growth factor 10 (Homo sapiens) (UniProt O15520); test: FGF10 binders on small-molecule microarrays, primary screen, biochemical, small-molecule microarray, 635 nm fluorescence (AID 1102); conditions: FGF10 binding, fluorescence 635 nm, higher = more signal
# [6] = test system: glycogen synthase kinase-3 (GSK3A per assay name; protocol says GSK3B); test: GSK3 binders on small-molecule microarrays, primary screen, biochemical, small-molecule microarray, 635 nm fluorescence, GSK3A (AID 1103); conditions: small-molecule microarray binding, fluorescence 635 nm; higher = more signal; also: the record names both GSK3A and GSK3B
# [7] = target: Epidermal growth factor receptor (Homo sapiens) (UniProt P00533); test: EGFR binders on small-molecule microarrays, primary screen, biochemical, small-molecule microarray, 635 nm fluorescence (AID 1104); conditions: EGFR binding, higher = more signal;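 also: score merges 667 nm emission intensity with spot signal to noise over triplicate slides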
# [8] = target: Follistatin-related protein 3 (Homo sapiens) (UniProt O95633); test: FSTL3 binders on small-molecule microarrays, primary screen, biochemical, small-molecule microarray, 635 nm fluorescence (AID 1105); conditions: FSTL3 binding, higher = more signal;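 also: score merges emission near 667 nm and signal to noise per printed spot across three slides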
# [9] = target: Dickkopf-related protein 1 (Homo sapiens) (UniProt O94907); test: DKK1 binders on small-molecule microarrays, primary screen, biochemical, small-molecule microarray, 635 nm fluorescence scan (AID 1106); conditions: DKK1 binding, higher = more signal;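 also: score merges emission near 667 nm with signal to noise over three replicate slides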
# [10] = test system: Inhibin beta A chain (activin A); test: INHBA (activin A) binders on microarrays, primary screen, biochemical, small-molecule microarray, 635 nm fluorescence scan (AID 1107); conditions: small-molecule microarray binding, higher = more signal;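 also: mouse activin A protein probed at 4.33 µg/mL on printed slides; score merges bound-protein fluorescence near 667 nm with spot signal-to-noise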
# [11] = test system: Human papillomavirus type 1a protein E7 (residues 44-93); test: HPV1a E7 fragment binders on microarrays, primary screen, biochemical, small-molecule microarray, residues 44-93, 635 nm fluorescence (AID 1108); conditions: small-molecule microarray binding, fluorescence 635 nm; higher = more signal;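 also: E7 fragment applied at 1 µg/mL in TBST for 1 h at 4 C; score combines spot fluorescence with its signal to noise ratio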
# [12] = modulators of HCV replicon luciferase signal, primary screen, HCV replication inhibitor project, Huh7 cells, luciferase reporter (AID 1109); conditions: 48 h, higher = more signal;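 also: huh7 hepatoma cells harbouring a luciferase neomycin HCV replicon reporter; luciferase luminescence as measure of HCV replicon replication; test concentration not given here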
# [13] = target: Left-right determination factor 2 (Homo sapiens) (UniProt O00292); test: LEFTY2 binders on small-molecule microarrays, primary screen, biochemical, small-molecule microarray, 635 nm fluorescence scan (AID 1110); conditions: LEFTY2 binding, higher = more signal
# [14] = target: Calmodulin-1 (Homo sapiens) (UniProt P0DP23); test: CALM1 binders on microarrays, EGTA buffer, profiling panel, biochemical, small-molecule microarray, Cy5-labelled CALM1 (AID 1111); conditions: Cy5-CALM1 binding fluorescence, higher = more signal;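 also: labelled calmodulin applied in Tris saline Tween buffer holding calcium plus EGTA and DTT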
# [15] = target: Calmodulin-1 (Homo sapiens) (UniProt P0DP23); test: calcium-bound CALM1 binders on microarrays, profiling panel, artefact control for SMM control-protein annotation, biochemical, small-molecule microarray, Cy5-labelled CALM1, plus calcium (AID 1112); conditions: Cy5-CALM1 binding fluorescence, higher = more signal;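 also: score merges spot fluorescence with signal to noise from triplicate slides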
# [16] = small-molecule microarray binders of probe aWnt5a, primary screen, biochemical, biotinylated probe, 635/667 nm fluorescence (AID 1113); conditions: higher = more signal;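 also: score merges 667 nm fluorescence intensity with signal-to-noise per printed feature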
# [17] = small-molecule microarray binders of probe aShh, primary screen, biochemical, biotinylated probe, 635/667 nm fluorescence (AID 1114); conditions: higher = more signal;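 also: probe is biotin-labelled aShh protein from a stem cell growth factor screen; measures binding of labelled protein to compounds printed on the slide; score merges feature fluorescence at 667 nm with signal-to-noise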
# [18] = small-molecule microarray binders of probe aNog, primary screen, biochemical, biotinylated probe, 635/667 nm fluorescence (AID 1115); conditions: higher = more signal;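 also: probe is biotinylated aNog protein used at 0.15 µg/mL for 1 h at 4 C; z-score combines 667 nm fluorescence of each spot with its signal to noise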
# [19] = target: Torsin-1A-interacting protein 1 (Homo sapiens) (UniProt Q5JTV8); test: LAP1 binders from COS7 cell lysate, primary screen, small-molecule microarray, 635/667 nm fluorescence (AID 1116); conditions: COS7-hLAP1 lysate binding, 635 nm fluorescence, higher = more signal
# [20] = target: Alpha-bungarotoxin (Bungarus multicinctus) (UniProt P60615); test: alpha-bungarotoxin binders on microarray, profiling panel, artefact control for SMM control protein annotation, biochemical, small-molecule microarray, Alexa647 label, 635/667 nm fluorescence (AID 1117); conditions: alpha-BTX-A647 binding fluorescence, higher = more signal
# Sequence of Alpha-bungarotoxin (Bungarus multicinctus) (P60615 whole entry, looked up): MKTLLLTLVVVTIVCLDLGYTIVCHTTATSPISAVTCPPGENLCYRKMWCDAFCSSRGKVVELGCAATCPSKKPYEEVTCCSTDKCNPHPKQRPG
# Sequence of Fibroblast growth factor 10 (Homo sapiens) (O15520 whole entry, looked up): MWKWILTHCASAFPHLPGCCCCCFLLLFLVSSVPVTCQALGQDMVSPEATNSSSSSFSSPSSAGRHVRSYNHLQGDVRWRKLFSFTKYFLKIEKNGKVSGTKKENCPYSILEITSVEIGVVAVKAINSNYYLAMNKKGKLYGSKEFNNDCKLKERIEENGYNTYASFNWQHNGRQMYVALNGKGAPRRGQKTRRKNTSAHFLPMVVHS
# Sequence of Torsin-1A-interacting protein 1 (Homo sapiens) (Q5JTV8 whole entry, looked up): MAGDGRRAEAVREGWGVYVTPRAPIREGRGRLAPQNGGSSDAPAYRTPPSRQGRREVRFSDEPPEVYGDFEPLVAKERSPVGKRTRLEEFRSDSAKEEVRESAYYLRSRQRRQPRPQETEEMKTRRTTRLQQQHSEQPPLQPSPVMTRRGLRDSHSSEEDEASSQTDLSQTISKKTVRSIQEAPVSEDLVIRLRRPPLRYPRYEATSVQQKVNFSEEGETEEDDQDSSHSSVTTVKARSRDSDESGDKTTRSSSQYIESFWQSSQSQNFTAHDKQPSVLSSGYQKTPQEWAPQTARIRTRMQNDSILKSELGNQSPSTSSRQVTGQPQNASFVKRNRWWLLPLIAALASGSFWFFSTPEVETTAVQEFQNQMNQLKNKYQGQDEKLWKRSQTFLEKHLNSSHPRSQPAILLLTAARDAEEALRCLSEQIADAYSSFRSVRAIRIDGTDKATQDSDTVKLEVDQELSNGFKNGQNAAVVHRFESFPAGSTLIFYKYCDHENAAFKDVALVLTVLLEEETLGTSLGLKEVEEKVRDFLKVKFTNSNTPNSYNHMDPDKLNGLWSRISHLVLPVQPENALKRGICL
# Sequence of Dickkopf-related protein 1 (Homo sapiens) (O94907 whole entry, looked up): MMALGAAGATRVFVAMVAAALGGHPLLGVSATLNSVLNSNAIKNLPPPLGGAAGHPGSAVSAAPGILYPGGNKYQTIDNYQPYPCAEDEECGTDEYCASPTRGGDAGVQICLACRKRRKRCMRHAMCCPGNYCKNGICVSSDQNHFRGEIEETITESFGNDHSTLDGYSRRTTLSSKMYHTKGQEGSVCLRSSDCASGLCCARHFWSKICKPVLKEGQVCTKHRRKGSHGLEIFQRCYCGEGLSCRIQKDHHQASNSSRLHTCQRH
# Sequence of Left-right determination factor 2 (Homo sapiens) (O00292 whole entry, looked up): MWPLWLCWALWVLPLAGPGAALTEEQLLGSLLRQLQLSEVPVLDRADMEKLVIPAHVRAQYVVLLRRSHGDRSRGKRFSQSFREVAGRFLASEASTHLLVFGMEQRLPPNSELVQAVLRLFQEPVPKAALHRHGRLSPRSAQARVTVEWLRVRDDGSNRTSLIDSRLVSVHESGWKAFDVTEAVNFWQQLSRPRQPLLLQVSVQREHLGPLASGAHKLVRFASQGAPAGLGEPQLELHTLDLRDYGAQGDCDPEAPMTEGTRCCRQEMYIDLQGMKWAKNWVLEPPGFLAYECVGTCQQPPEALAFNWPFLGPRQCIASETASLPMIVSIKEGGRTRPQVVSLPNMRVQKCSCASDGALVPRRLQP
# Sequence of Epidermal growth factor receptor (Homo sapiens) (P00533 whole entry, looked up): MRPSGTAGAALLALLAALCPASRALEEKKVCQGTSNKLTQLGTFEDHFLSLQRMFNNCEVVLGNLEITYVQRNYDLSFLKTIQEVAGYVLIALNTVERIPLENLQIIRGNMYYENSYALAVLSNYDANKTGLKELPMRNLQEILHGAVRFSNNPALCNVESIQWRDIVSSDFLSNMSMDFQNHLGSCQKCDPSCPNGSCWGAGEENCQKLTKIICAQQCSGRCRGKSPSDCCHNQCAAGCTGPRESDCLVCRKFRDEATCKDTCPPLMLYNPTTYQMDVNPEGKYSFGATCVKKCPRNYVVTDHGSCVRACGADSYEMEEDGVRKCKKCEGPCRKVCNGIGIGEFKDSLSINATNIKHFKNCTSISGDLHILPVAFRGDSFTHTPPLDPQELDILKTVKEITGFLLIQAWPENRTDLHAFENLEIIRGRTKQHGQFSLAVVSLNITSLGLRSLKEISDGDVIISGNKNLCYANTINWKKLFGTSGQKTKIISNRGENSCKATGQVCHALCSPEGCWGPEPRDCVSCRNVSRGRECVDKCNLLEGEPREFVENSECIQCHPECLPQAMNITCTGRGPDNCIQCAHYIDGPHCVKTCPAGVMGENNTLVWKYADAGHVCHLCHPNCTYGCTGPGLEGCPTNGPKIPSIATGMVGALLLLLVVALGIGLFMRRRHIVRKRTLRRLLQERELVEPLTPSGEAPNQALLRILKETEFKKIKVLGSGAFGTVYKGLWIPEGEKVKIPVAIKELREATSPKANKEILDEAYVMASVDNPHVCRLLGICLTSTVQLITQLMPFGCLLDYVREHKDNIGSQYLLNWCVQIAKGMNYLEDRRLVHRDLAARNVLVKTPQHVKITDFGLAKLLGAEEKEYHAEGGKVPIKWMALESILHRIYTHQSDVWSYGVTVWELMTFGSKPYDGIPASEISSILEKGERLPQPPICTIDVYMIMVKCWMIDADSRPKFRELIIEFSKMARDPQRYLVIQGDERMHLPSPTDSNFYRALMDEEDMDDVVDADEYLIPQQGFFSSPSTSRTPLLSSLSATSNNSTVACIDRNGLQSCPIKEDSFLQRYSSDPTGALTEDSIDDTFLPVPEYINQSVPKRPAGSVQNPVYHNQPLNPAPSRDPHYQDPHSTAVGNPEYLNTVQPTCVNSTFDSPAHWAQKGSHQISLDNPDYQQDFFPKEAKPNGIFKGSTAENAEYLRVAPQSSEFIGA
# Sequence of Follistatin-related protein 3 (Homo sapiens) (O95633 whole entry, looked up): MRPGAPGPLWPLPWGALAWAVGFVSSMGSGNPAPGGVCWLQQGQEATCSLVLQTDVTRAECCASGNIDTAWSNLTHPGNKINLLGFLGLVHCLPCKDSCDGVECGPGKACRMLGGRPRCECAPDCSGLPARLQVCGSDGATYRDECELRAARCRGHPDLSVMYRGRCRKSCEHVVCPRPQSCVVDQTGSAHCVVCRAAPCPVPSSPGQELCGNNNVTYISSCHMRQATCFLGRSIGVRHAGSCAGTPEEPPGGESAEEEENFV
SMILES,composite z-score [1],composite z-score [2],composite z-score [3],z-score [4],composite z-score [5],composite z-score [6],composite z-score [7],composite z-score [8],composite z-score [9],composite z-score [10],composite z-score [11],z-score [12],composite z-score [13],composite z-score [14],composite z-score [15],composite z-score [16],composite z-score [17],composite z-score [18],composite z-score [19],composite z-score [20]
COC(=O)CC=C[C@@H](C)[C@@H](C=NOC[C@@H](O)[C@H]1O[C@@H]2OC(C)(C)O[C@@H]2[C@H]1O)OC,0.42,-0.0276,-0.673,-0.123 (inactive),0.247,0.589,0.496,0.115,0.56,-0.16,0.416,-0.594,0.638,-0.139,-0.565,-0.012,-0.0035,-0.234,0.422,0.265
CCN(CC)CC(O)CN1CCCCc2nc(C)c(C)cc21 (stereo not given),-0.145,-0.33,-0.485,-1.7 (inactive),0.507,0.709,0.256,0.42,0.701,0.29,-0.0592,0.932,0.31,-0.397,-0.125,-0.129,-0.138,-0.0137,0.579,0.695
COC(=O)CC=C[C@@H](C)[C@@H](C=NOC[C@@H](O)COCc1ccco1)NS(=O)(=O)c1ccc(C)cc1,0.406,-0.87,-1.13,0.46 (inactive),-0.168,-0.268,0.497,0.914,0.864,1.65,-1.24,-0.42,1.04,-2.79,-2.64,-0.166,-0.162,-0.252,-0.435,-0.672
C[C@@H]1CC[C@@H](C(=O)O)N[C@H]1c1cccc(N2CCOCC2)c1,0.168,-0.191,-0.449,-1.02 (inactive),0.631,0.74,0.797,0.409,0.109,0.0223,0.456,0.47,0.436,-0.101,-0.0411,-0.0758,-0.262,-0.324,0.513,0.851
CC(C)=CCCC(C)=CCON=C1C[C@@H](O)[C@@H](O)[C@@H]2[C@@H]3C(=O)N(C4CCCCC4)C(=O)[C@@H]3CC[C@H]12,0.475,-0.107,-0.304,-0.693 (inactive),0.785,0.701,0.513,1.11,0.873,0.644,0.684,-0.127,0.594,-0.432,-1.2,-0.0425,-0.0904,-0.341,-0.0853,0.713
COc1ccc(COC(=O)NN=C2C[C@@H](O)[C@@H](O)[C@@H]3[C@@H]4C(=O)N([C@@H](C)c5ccccc5)C(=O)[C@@H]4CC[C@H]23)cc1,-0.25,-0.121,1.4,0.445 (inactive),-0.227,-0.721,-0.587,-0.131,-0.769,0.541,-1.05,-1.66,-0.291,-0.0436,0.073,-0.0405,0.0121,0.314,-0.484,0.471
COC(=O)[C@@H]1CC[C@H](C)[C@@H](c2ccc(Br)cc2)N1C[C@H](O)CN=[N+]=[N-],0.0722,-0.234,0.0248,-0.812 (inactive),0.248,-0.154,0.385,-0.347,-0.148,0.616,0.0343,-0.0104,0.346,0.0364,0.123,0.14,-0.0243,-0.183,-0.133,0.426
COc1ccc(O[C@H]2C=C[C@@H](c3ccccc3)O[C@@H]2CO)cc1,0.281,-0.227,-0.116,-0.752 (inactive),0.194,0.207,0.731,0.318,0.485,0.622,-0.438,0.231,0.213,-0.329,-0.643,-0.148,0.0278,0.041,0.171,0.441
CC(=O)OC[C@H]1O[C@H](C#CCC2CCCCC2)C=C[C@@H]1OC(C)=O,1.26,-0.215,-0.595,-0.531 (inactive),1.04,0.719,0.362,0.674,0.668,-0.222,1.12,-2.57,0.992,0.235,-0.26,-0.154,0.194,0.129,0.471,0.36
C[C@H]1C=CCC(=O)OC[C@H](C)C(=O)N2CCC[C@H]2C(=O)OC1,1.01,-0.235,-1.53,-0.0436 (inactive),1.47,1.29,1.73,1.48,2.11,-0.626,-2.34,-0.971,1.62,-0.774,-1.82,-0.174,-0.0709,-0.137,1.71,-0.477
C=CC[C@@H]1C=C[C@H](ON=C[C@@H](NS(=O)(=O)c2ccc(C)cc2)[C@H](C)C=CCC(=O)OC)[C@@H](CO)O1,0.296,-0.353,-0.642,0.463 (inactive),0.0083,-0.0166,0.516,0.566,0.619,1.15,-0.782,-0.0493,0.917,-0.83,-0.984,-0.13,-0.138,-0.402,0.269,0.452
CCN1C(=O)[C@H]2[C@H]3[C@H](O)[C@H](O)CC(=NNC(=O)OCc4ccccc4)[C@H]3CC[C@H]2C1=O,-0.0508,0.0829,0.877,-0.45 (inactive),0.186,-0.493,-0.198,-0.0353,-0.26,0.0251,0.663,-0.0788,0.227,-0.307,-0.767,-0.0459,0.0637,-0.452,0.185,0.504
